Compound activity from PubChem BioAssay.
Hits are enriched below; roughly 21% of the tested compounds scored in any of these assays.
IL1B secr inh: blocks inflammasome-driven IL-1 beta release. actives 4.7% (n = 360,000). activity change, % at 57.5 µM. THP-1 LPS/ATP IL-1B secretion, AlphaLISA, 16 h; hits give low values; in the data active means activity change below about -50%; inconclusive means mostly about -30% to -49%; further: on the % scale 0 is the no-effect control and ±100 the full control effect
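Secreted IL-1B measured by AlphaLISA bead assay after 16 h compound exposure of THP-1 cells; compounds (final up to 57.5 uM) added 1 h before LPS (250 ng/mL) and ATP (1.25 mM) stimulation; lower signal means less secretion.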
TDP1 cell CPT: growth inhibition of DT40 Tdp1-/-;hTDP1 cells with camptothecin (screen for TDP1 inhibitors); actives 12% (n = 420,000); AID 686979; Potency, µM (series often up to 46.2 µM), without a hit: at the top dose activity change, negative = growth inhibition, usual class: inhibitors; chicken DT40 Tdp1-/-;hTDP1 cells + 20 nM CPT, ATP luminescence, 48 h; further: potency means the concentration at half of the fitted maximal effect; on the % scale 0 is the no-effect control and ±100 the full control effect; nearly all actives have a fitted effect of over 55% in size
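Cell growth measured by CellTiter-Glo luminescence after a minimum 48 h, 37 C compound exposure with 20 nM CPT in Tdp1-knockout DT40 cells stably expressing hTDP1, seeded 400/well; qHTS titration format.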
DRD3 antagonist: antagonists of human D3 dopamine receptor; P35462; D3R cells, DiscoveRx beta-arrestin luminescence, antagonist mode; hits give low values; max response, negative = inhibition, %; actives 2.5% (n = 360,000); AID 652054; in the data active means max response below about -50%; inconclusive means no clear call, values can overlap the other calls; further: on the % scale 0 is the no-effect control and ±100 the full control effect
Target sequence (P35462 whole entry, looked up): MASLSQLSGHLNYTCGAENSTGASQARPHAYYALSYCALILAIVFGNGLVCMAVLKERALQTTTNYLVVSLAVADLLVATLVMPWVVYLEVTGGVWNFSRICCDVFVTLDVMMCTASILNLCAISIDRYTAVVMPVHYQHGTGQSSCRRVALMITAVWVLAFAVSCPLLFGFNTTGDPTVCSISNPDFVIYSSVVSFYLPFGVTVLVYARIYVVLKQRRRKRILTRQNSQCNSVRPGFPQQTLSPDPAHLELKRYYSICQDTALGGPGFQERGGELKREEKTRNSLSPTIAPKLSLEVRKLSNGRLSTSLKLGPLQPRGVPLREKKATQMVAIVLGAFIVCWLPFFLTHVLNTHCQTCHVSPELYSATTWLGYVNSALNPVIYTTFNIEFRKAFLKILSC
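Cells plated overnight at 1500 cells/well, then exposed to library compounds with dopamine controls for 90 minutes at 37 degrees C. DiscoveRx reagent added for 30–60 minutes at room temperature; luminescence read, quantitative HTS format.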
DT40 TDP1 no CPT: qHTS for Inhibitors of human tyrosyl-DNA phosphodiesterase 1 (TDP1): qHTS in cells in absence of CPT; DT40 Tdp1-/- hTDP1 cells, no CPT, ATP luminescence, 48 h; Potency, µM (highest dose often 46.2 µM), without a hit: top-dose activity change, negative = growth inhibition, actives largely listed as inhibitors; actives 15% (n = 420,000); AID 686978, 2013; further: potency means the concentration at half of the fitted maximal effect; on the % scale 0 is the no-effect control and ±100 the full control effect; nearly all actives have a fitted effect of over 55% in size
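Cells were dispensed at 400 per well, compounds added by pin tool, plates incubated ≥48 hr at 37 °C, then CellTiter-Glo added for 30 min at room temperature before luminescence reading. Line: DT40 Tdp1-/- complemented with hTDP1; camptothecin omitted.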
ClpP mod: qHTS Assay for Activators of ClpP; ATP-dependent Clp protease proteolytic subunit (Bacillus subtilis (strain 168)), P80244; purified B. subtilis ClpP, FRET peptide cleavage, 20 min; Potency, µM (highest dose often 57.5 µM), without a hit: at the highest dose activity change, negative = active; actives 1.9% (n = 340,000); AID 651965, 2013; active means well fitted falling curve with a large enough effect; inconclusive means small, poorly fitted or top-dose-only effect; inactive means no such curve, though single readings can be large or run the other way; further: potency means the concentration at half of the fitted maximal effect; the source files actives as falling curves though it sought activators and does not explain the sign; nearly all actives have a fitted effect of over 65% in size
Target sequence (P80244 whole entry, looked up): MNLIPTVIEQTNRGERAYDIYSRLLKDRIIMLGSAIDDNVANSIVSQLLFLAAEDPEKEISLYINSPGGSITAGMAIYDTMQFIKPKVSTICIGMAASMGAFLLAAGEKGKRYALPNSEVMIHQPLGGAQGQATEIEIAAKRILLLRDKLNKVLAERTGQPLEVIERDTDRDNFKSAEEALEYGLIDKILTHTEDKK
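Purified B. subtilis ClpP, 10 microg/mL final in Tris/HCl pH8 with KCl, BSA, glycerol and Tween-20, cleaved an Abz/nitrotyrosine-quenched decapeptide. Fluorescence (ex 320, em 430) was read at 0 and 20 min at room temperature. Delta was normalized to 5.8 microM ADEP and DMSO/no-enzyme controls.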
D3 ag: activates the human D3 dopamine receptor. P35462. D3R DiscoveRx beta-arrestin cells, luminescence, 90 min. max activation, %. actives 0.58% (n = 410,000); in the data active means max activation above about 30%; further: 0% is about no effect
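Agonist mode: compounds and dopamine controls were applied to plated cells for 90 min at 37 degrees C after an overnight attachment at 1500 cells/well. Luminescent read-out followed 30 - 60 minutes at room temperature with DiscoveRx detection reagent.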
* hit, by the source's call; ? = inconclusive; . = not tested or not shown; [ ] = another dose, or the depositor's remark. Unless noted, the call rests on the fitted dose curve; in most records, active means well fitted inhibition curve with a large enough effect; inconclusive means small, poorly fitted or top-dose-only effect; inactive means flat fitted curve, though single readings scatter.

SMILES | IL1B secr inh | TDP1 cell CPT | DRD3 antagonist | DT40 TDP1 no CPT | ClpP mod | D3 ag
Cc1nn(-c2ccccn2)c2c1-c1nc(N3CCOCC3)ncc1CC2 | -8 | 18µM* | 58 | 23µM* | 3% | 9
O=C1c2ccccc2S(=O)(=O)c2cc(C(=O)N3CCC(C(=O)N4CCCCC4)CC3)ccc21 | -6 | -24% | -3 | -23% | -2% | -11
CCOc1cc(/C=C2\SC(=O)N(c3ccc(O)cc3)C2=O)ccc1O | ? | ? | 18 | ? | 0% | -12
CCC(=O)N1CCN(c2ccc(Cl)cc2NC(=O)c2ccc(N3CCCC3)c([N+](=O)[O-])c2)CC1 | -51* | ? | -10 | ? | 1% | -6
CCOC(=O)c1ccc(NC(=S)NCCCN2CCOCC2)cc1 | 59 | -14% | -9 | 0% | 0% | -8
COc1cccc(NC(=O)CSc2nc3c(sc4ccccc43)c(=O)n2CCN(C)C)c1 | -108* | 15µM* | 0 | ? | . | 2
O=C(Cn1cc(/C=C\[N+](=O)[O-])c2ccccc21)Nc1ccccc1 | -96* | 21µM* | ? | 15µM* | . | 6
COc1cccc(N2CCN(C(=O)CCS(=O)(=O)c3ccc4c(c3)CC(=O)N4C)CC2)c1 | . | ? | . | ? | 2% | -9
Cc1ccc(CNC(=O)C2CC3Cn4c(nc5cc(Cl)c(Cl)cc54)C3N2C)o1 (centres undefined) | -6 | ? | 3 | ? | 0% | 8
CCN1CCN(Cc2ccc(NC(=O)Nc3ccccc3Cl)cc2)CC1 | -17 | ? | -61* | ? | 0% | -15
CCc1cccc(OCCOCCN2CCCC2)c1 | 4 | -10% | -71* | -2% | 0% | -3
CCN(CC)S(=O)(=O)c1ccc2c(c1)c(=O)c(C(=O)NCc1ccccc1Cl)cn2C | . | 9.2µM* | . | 7.3µM* | -3% | -9
O=P(c1ccccc1)(c1ccccc1)C(c1ccco1)N1CCOCC1 (centres undefined) | -3 | ? | -61* | ? | 1% | -28
Cc1ccc(/C=C/C(=O)N2CCN(c3cccc(C(F)(F)F)c3)CC2)cc1 | -6 | -18% | 3 | -7% | 4% | 1
CCn1cc(C(=O)N[C@H](C(=O)NCCCn2ccnc2)C(C)C)c(=O)c2cc3c(cc21)OCO3 | -2 | -2% | -7 | 23% | ? | 5
Cc1ccc(C(=O)Nc2c(C)nc3ccccn3c2=O)cc1C | . | -22% | . | -22% | -12% | -14
CCOC(=O)c1c(NC(=O)CC)sc(C(=O)N2CCCCC2)c1C | -8 | -2% | 6 | -13% | -8% | 2
COC(=O)C[C@H]1C=C[C@@H](NS(=O)(=O)c2ccccc2)[C@@H](CO)O1 | -7 | -2% | 7 | 2% | 0% | 3
COC(=O)c1cccc(CN2C(=O)C(C)Oc3ccc(C)cc32)c1 (centres undefined) | 2 | 21µM* | -7 | 21µM* | -2% | 1
COc1cccc(COC(=O)C2CC(=O)N(Cc3ccc(C)cc3)C2)c1OC (centres undefined) | 13 | 8% | 25 | 1% | -1% | 9
CCCCNc1c(-c2ccc(SC(C)CC)c(OC)c2)nc2ccc(Cl)cn12 (centres undefined) | -68* | 26µM* | 51 | 21µM* | -27% | 2
COc1cc(OC)c(/C=C/c2ccc3ccccc3[n+]2[O-])c(OC)c1 | . | ? | . | ? | -3% | .
OCC1(CCOc2ccccc2)CCN(Cc2ccncc2)CC1 | 19 | -1% | 1 | ? | -4% | -8
O=C1c2ccccc2NC(c2cccc(Cl)c2)N1N=C1CCCCCC1 (centres undefined) | ? | -5% | -11 | -10% | 20µM* | -2
COc1ccc(C(=O)N2CCN(C)C(=O)[C@@H]2C)cc1OC1CCN(C(C)=O)CC1 | 0 | 4% | 2 | 7% | 32µM* | 6
SMILES | IL1B secr inh | TDP1 cell CPT | DRD3 antagonist | DT40 TDP1 no CPT | ClpP mod | D3 ag
Cc1cc2nc(-c3ccc[nH]c3=O)n(Cc3ccc(F)cc3)c2cc1C | -21 | -13% | ? | -21% | . | -13
CC(=O)c1ccc(NC(=O)c2ccc3c(=O)n4c(nc3c2)CCCCC4)cc1 | -13 | ? | -10 | ? | 0% | -9
COc1ccc(NC(=O)CSc2nc3ccccc3n2CC(=O)N2CCCC(C)C2)cc1 (centres undefined) | . | ? | . | 21µM* | -2% | 7
CC(C)(C)n1nnnc1C(c1cccnc1)N1CCN(C(=O)c2ccco2)CC1 (centres undefined) | 0 | -16% | -21 | -14% | -5% | -29
Cc1cc(S(=O)(=O)N2CCCC(C)C2)ccc1-n1cnnn1 (centres undefined) | 4 | -1% | -2 | -18% | -1% | -6
Cc1nnc(SCC(=O)Nc2ccc3c(c2)OCCO3)n1N | 9 | -2% | 23 | -7% | 3% | 2
Cc1cccn2c(=O)c3cc(C(=O)NCCc4ccc(S(N)(=O)=O)cc4)n(C)c3nc12 | . | ? | . | ? | ? | 9
CCCOCCc1nnc(N)s1 | 0 | 9% | 15 | 9% | -1% | 19
Cc1ccc(-n2nc3c(N4CCCC(C(=O)NCc5ccccc5C)C4)nnc(C)c3c2C)cc1 (centres undefined) | . | 15µM* | . | 15µM* | 5% | -10
CC(C)(C)c1ccc2oc(=O)cc(-c3cccc(-c4ccc(C(F)(F)F)cc4)c3)c2c1 | 15 | ? | 10 | ? | -7% | -1
Cc1ccc(S(=O)(=O)N2CCN(C(=O)c3ccc([N+](=O)[O-])cc3)C2)cc1 | 7 | -11% | -5 | -20% | 1% | -6
C[N+]1(CN2C(=O)C3C4C=CC(C4)C3C2=O)CCCCC1 (centres undefined) | 35 | 0% | ? | -7% | 2% | -23
O=C(Nc1nc2ccccc2s1)c1ccc2sc([C@H]3C[C@H](O)[C@@H](CO)O3)nc2c1 | 8 | 16µM* | 13 | 16µM* | 5% | 2
O=C(NCc1ccc(C(F)(F)F)cc1)C12CN(Cc3ccccc3)CC1C(c1cccc([N+](=O)[O-])c1)=NO2 (centres undefined) | -16 | -103% | -3 | 16µM* | 2% | 19
Cc1cccc(C)c1N(CCCc1cccnc1)C(=O)C(C)N (centres undefined) | . | ? | . | ? | . | 4
CC1=C(C(=O)N(C(C)C)C(C)C)CC(CC(=O)NCCN2CCOCC2)C(=O)N1Cc1ccc(C(C)(C)C)cc1 (centres undefined) | ? | ? | -19 | 18µM* | -1% | -1
